Assay results taken from PubChem BioAssay (Tox21).
Records with an inconclusive call do not appear. Calls of active or inactive are those of the source. Calls follow the shape of the dose curve; as a rule, active = well fitted curve in the direction sought with a large enough effect in the repeat runs; inconclusive = weak or mixed curves; inactive = no such curve, though single readings can be large; an effect the other way counts as inactive or inconclusive.

assay: qHTS RealTime-Glo MT Cell Viability Assay in HEK293 cells - 32 hour (AID 1224868); details: RealTime-Glo luminescence; series mostly up to 76.8 µM; activity change, negative = cytotoxic: at the top concentration; also: potency is read from the fitted curve at half-maximal effect; as to activity change, negative = cytotoxic: top concentration of the series differs between compounds
Outline: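 Homogeneous bioluminescent viability format in HEK293 cells (600 cells/well). Following 5 h at 37 C/5% CO2, 23 nL compound was pintooled; the signal was measured repeatedly during 40 h incubation.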
% is scaled to controls: 0 for no effect and ±100 for the full control effect.
Also: nearly all actives have a fitted effect of over 50% in size.

Row | Structure (SMILES) | activity change, negative = cytotoxic | Potency
1 | N=c1ccn2c(n1)O[C@H]1[C@H](O)[C@@H](CO)O[C@H]12 | 18.3% (inactive) | –
2 | CC1=CC=C(C(C)C)CC1 | 1.24% (inactive) | –
3 | CN1CCN(C(c2ccccc2)c2ccccc2)CC1 | 0.337% [at 35.3 µM] (inactive) | –
4 | C/C(=C(\CCOP(=O)(O)O)SC(=O)c1ccccc1)N(C=O)Cc1cnc(C)nc1N | 2.89% [at 6.97 µM] (inactive) | –
5 | C=C(C)C(=O)OCCOCC | 16.6% (inactive) | –
6 | COc1ccc(C(=O)c2ccc(OC)cc2O)c(O)c1 | – | 27.7 µM (active)
7 | C[N+]1(C)CCC(OC(=O)C(O)(c2ccccc2)C2CCCC2)C1 (configuration not stated) | 0.165% [at 35.3 µM] (inactive) | –
8 | NS(=O)(=O)c1ccc(N2CCCCS2(=O)=O)cc1 | -0.982% [at 35.3 µM] (inactive) | –
9 | CN(Cc1ccc(C(C)(C)C)cc1)Cc1cccc2ccccc12 | -22.5% [at 35.3 µM] (inactive) | –
10 | CCCn1cnc2c1c(=O)n(CCCCC(C)=O)c(=O)n2C | -1.78% [at 35.3 µM] (inactive) | –
11 | CCCC(=O)Nc1ccc(O)c(C(C)=O)c1 | -0.843% [at 35.3 µM] (inactive) | –
12 | CC(C)CC(=O)C1C(=O)c2ccccc2C1=O | 0.555% (inactive) | –
13 | CN(C)c1ccc(CCO)cc1 | – | 30.7 µM (active)
14 | Cc1[nH]c(C)c(Cl)c(=O)c1Cl | -20.8% [at 15.8 µM] (inactive) | –
15 | COc1cc(Cl)c(OC)cc1N | -23.9% (inactive) | –
16 | Nc1c(CC(=O)O)cccc1C(=O)c1ccc(Br)cc1 | 14.2% [at 35.3 µM] (inactive) | –
17 | CCCCCCCCCc1ccc(OCCOCCO)cc1 | – | 1.15 µM (active)
18 | Brc1c2ccccc2c(Br)c2ccccc12 | 4.29% [at 6.97 µM] (inactive) | –
19 | CNCCCCOc1ccccc1Cc1ccccc1 | – | 23.9 µM (active)
20 | Cc1ccc(N=Nc2c(O)c(C(=O)O)cc3ccccc23)c(S(=O)(=O)O)c1 | 0.598% [at 35.3 µM] (inactive) | –
21 | CCCCC(CC)COC(=O)COc1ccc(Cl)cc1Cl (configuration not stated) | 13.1% (inactive) | –
22 | O=C(CS)Nc1ccccc1 | -16.1% [at 35.3 µM] (inactive) | –
23 | CC(=O)OC[C@H]1O[C@@H](n2ncc(=O)[nH]c2=O)[C@H](OC(C)=O)[C@@H]1OC(C)=O | -26.2% [at 35.3 µM] (inactive) | –

assay: A CellTox Green Cytotoxicity Assay to monitor cytotoxicity in HEK293 cells - 0 hour (AID 1224869); details: CellTox Green fluorescence; series mostly up to 76.8 µM; cytotoxicity: at the top concentration
Outline: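 Cells (HEK293, 600/well) and dye reagent are dispensed together. After 5 h at 37 C, 23 nL compound is pinned in. Plates stay at 37 C for 40 h with fluorescence read at 0h, 8h, 16h, 24h, 32h and 40h.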

Row | Structure (SMILES) | cytotoxicity
24 | N=c1ccn2c(n1)O[C@H]1[C@H](O)[C@@H](CO)O[C@H]12 | -8.1% (inactive)
25 | CC1=CC=C(C(C)C)CC1 | -1.84% (inactive)
26 | CN1CCN(C(c2ccccc2)c2ccccc2)CC1 | 2.53% [at 35.3 µM] (inactive)
27 | C/C(=C(\CCOP(=O)(O)O)SC(=O)c1ccccc1)N(C=O)Cc1cnc(C)nc1N | 0.458% [at 6.97 µM] (inactive)
28 | C=C(C)C(=O)OCCOCC | 2.96% (inactive)
29 | CCOC(=O)COC(=O)c1cc(Oc2ccc(C(F)(F)F)cc2Cl)ccc1[N+](=O)[O-] | -0.517% (inactive)
30 | COc1ccc(C(=O)c2ccc(OC)cc2O)c(O)c1 | 5.4% (inactive)
31 | NS(=O)(=O)c1ccc(N2CCCCS2(=O)=O)cc1 | 0.636% [at 35.3 µM] (inactive)
32 | O=C(O)c1ccc(-n2nc(-c3ccccc3O)nc2-c2ccccc2O)cc1 | 0.0908% [at 35.3 µM] (inactive)
33 | CCOc1ccc(O)cc1 | -5.1% (inactive)
34 | CC(=O)c1ccc2c(c1)N(CCCN(C)C)c1ccccc1S2 | 2.98% [at 35.3 µM] (inactive)
35 | CCCn1cnc2c1c(=O)n(CCCCC(C)=O)c(=O)n2C | -0.74% [at 35.3 µM] (inactive)
36 | CCCC(=O)Nc1ccc(O)c(C(C)=O)c1 | -2.13% [at 35.3 µM] (inactive)
37 | CC(C)CC(=O)C1C(=O)c2ccccc2C1=O | -4.12% (inactive)
38 | CN(C)c1ccc(CCO)cc1 | -0.427% (inactive)
39 | CCN(CC)CCOC(=O)C(c1ccccc1)C1CCCCC1 (configuration not stated) | -4.05% [at 35.3 µM] (inactive)

Row | Structure (SMILES) | cytotoxicity
40 | Cc1ccc(C(=O)Oc2ccc(C(O)CNC(C)(C)C)cc2OC(=O)c2ccc(C)cc2)cc1 (configuration not stated) | 0.924% [at 35.3 µM] (inactive)
41 | CCCCCCCCCCCCCCCCCCOS(=O)(=O)O | 1.39% (inactive)
42 | Cc1[nH]c(C)c(Cl)c(=O)c1Cl | 2.83% [at 15.8 µM] (inactive)
43 | C/C=C/C=C/CO | -4% (inactive)
44 | COc1cc(Cl)c(OC)cc1N | 0.612% (inactive)
45 | Nc1c(CC(=O)O)cccc1C(=O)c1ccc(Br)cc1 | 4.59% [at 35.3 µM] (inactive)
46 | CCCCCCCCCc1ccc(OCCOCCO)cc1 | -1.46% [at 35.3 µM] (inactive)
47 | Brc1c2ccccc2c(Br)c2ccccc12 | 0.676% [at 6.97 µM] (inactive)
48 | CNCCCCOc1ccccc1Cc1ccccc1 | -4.86% [at 35.3 µM] (inactive)
49 | Brc1c2ccccc2cc2ccccc12 | 0.946% (inactive)
50 | Cc1ccc(N=Nc2c(O)c(C(=O)O)cc3ccccc23)c(S(=O)(=O)O)c1 | -8.97% [at 35.3 µM] (inactive)
51 | O=C(CS)Nc1ccccc1 | -3.93% [at 35.3 µM] (inactive)
52 | O=C(O)c1ccccc1Cl | -7.81% (inactive)
53 | CC(=O)OC[C@H]1O[C@@H](n2ncc(=O)[nH]c2=O)[C@H](OC(C)=O)[C@@H]1OC(C)=O | -8.72% [at 35.3 µM] (inactive)
54 | Clc1ccc2c(c1)CCc1cccnc1C2=C1CCNCC1 | 0.296% [at 35.3 µM] (inactive)

assay: qHTS RealTime-Glo MT Cell Viability Assay in HepG2 cells - 40 hour (AID 1224870); details: RealTime-Glo luminescence; series mostly up to 76.8 µM; activity change, negative = cytotoxic: at the top concentration; also: potency is read from the fitted curve at half-maximal effect
Outline: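 HepG2 cells mixed with RealTime-Glo MT reagents (NanoLuc plus cell-permeant prosubstrate) were seeded at 600 cells/well, incubated 5 h at 37 C/5% CO2, then pinned with compounds in DMSO; nonlytic luminescence tracked viability during 40 h treatment.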

Row | Structure (SMILES) | activity change, negative = cytotoxic | Potency
55 | N=c1ccn2c(n1)O[C@H]1[C@H](O)[C@@H](CO)O[C@H]12 | -3.98% (inactive) | –
56 | CC(C)Cc1ccc(C(C)C(=O)OCc2ccccn2)cc1 (configuration not stated) | -5.37% [at 35.3 µM] (inactive) | –
57 | CC1=CC=C(C(C)C)CC1 | -0.458% (inactive) | –
58 | C=C(C)C(=O)OCCOCC | -2.01% (inactive) | –
59 | CCOC(=O)COC(=O)c1cc(Oc2ccc(C(F)(F)F)cc2Cl)ccc1[N+](=O)[O-] | -10% (inactive) | –
60 | COc1ccc(C(=O)c2ccc(OC)cc2O)c(O)c1 | -8.03% (inactive) | –
61 | C[N+]1(C)CCC(OC(=O)C(O)(c2ccccc2)C2CCCC2)C1 (configuration not stated) | 0.758% [at 35.3 µM] (inactive) | –
62 | NS(=O)(=O)c1ccc(N2CCCCS2(=O)=O)cc1 | 1.85% [at 35.3 µM] (inactive) | –
63 | O=C(O)c1ccc(-n2nc(-c3ccccc3O)nc2-c2ccccc2O)cc1 | -7.32% [at 35.3 µM] (inactive) | –
64 | CCOc1ccc(O)cc1 | 0.444% (inactive) | –
65 | CN(Cc1ccc(C(C)(C)C)cc1)Cc1cccc2ccccc12 | -8.94% [at 35.3 µM] (inactive) | –
66 | CC(=O)c1ccc2c(c1)N(CCCN(C)C)c1ccccc1S2 | -1.75% [at 35.3 µM] (inactive) | –
67 | CCCn1cnc2c1c(=O)n(CCCCC(C)=O)c(=O)n2C | 1.35% [at 35.3 µM] (inactive) | –
68 | CCCC(=O)Nc1ccc(O)c(C(C)=O)c1 | 2.2% [at 35.3 µM] (inactive) | –
69 | CC(C)CC(=O)C1C(=O)c2ccccc2C1=O | -7.19% (inactive) | –
70 | CN(C)c1ccc(CCO)cc1 | 0.569% (inactive) | –
71 | Cc1ccc(C(=O)Oc2ccc(C(O)CNC(C)(C)C)cc2OC(=O)c2ccc(C)cc2)cc1 (configuration not stated) | – | 23.9 µM (active)
72 | CCCCCCCCCCCCCCCCCCOS(=O)(=O)O | 0.922% (inactive) | –
73 | Cc1[nH]c(C)c(Cl)c(=O)c1Cl | 1.26% [at 15.8 µM] (inactive) | –
74 | C/C=C/C=C/CO | 1.12% (inactive) | –
75 | COc1cc(Cl)c(OC)cc1N | 0.736% (inactive) | –
76 | Nc1c(CC(=O)O)cccc1C(=O)c1ccc(Br)cc1 | 1.69% [at 35.3 µM] (inactive) | –
77 | Brc1c2ccccc2cc2ccccc12 | -3.21% (inactive) | –
78 | Cc1ccc(N=Nc2c(O)c(C(=O)O)cc3ccccc23)c(S(=O)(=O)O)c1 | -18.6% [at 35.3 µM] (inactive) | –
79 | O=C(CS)Nc1ccccc1 | 5.52% [at 35.3 µM] (inactive) | –
80 | O=C(O)c1ccccc1Cl | 0.743% (inactive) | –
81 | CC(=O)OC[C@H]1O[C@@H](n2ncc(=O)[nH]c2=O)[C@H](OC(C)=O)[C@@H]1OC(C)=O | -4.52% [at 35.3 µM] (inactive) | –
82 | Clc1ccc2c(c1)CCc1cccnc1C2=C1CCNCC1 | – | 23.9 µM (active)
